# Assay results published in the supplement of paper PMC3334620.
# In all, about 33,000 sequences were measured (“E-score (-0.5 to 0.5)”: median about -0.016, highest 2% from about 0.3 on). Only a selection was taken, and the highest values are over-represented in it overall.
# Target: T1, Yer184c (UniProt P39961)
# T1 sequence: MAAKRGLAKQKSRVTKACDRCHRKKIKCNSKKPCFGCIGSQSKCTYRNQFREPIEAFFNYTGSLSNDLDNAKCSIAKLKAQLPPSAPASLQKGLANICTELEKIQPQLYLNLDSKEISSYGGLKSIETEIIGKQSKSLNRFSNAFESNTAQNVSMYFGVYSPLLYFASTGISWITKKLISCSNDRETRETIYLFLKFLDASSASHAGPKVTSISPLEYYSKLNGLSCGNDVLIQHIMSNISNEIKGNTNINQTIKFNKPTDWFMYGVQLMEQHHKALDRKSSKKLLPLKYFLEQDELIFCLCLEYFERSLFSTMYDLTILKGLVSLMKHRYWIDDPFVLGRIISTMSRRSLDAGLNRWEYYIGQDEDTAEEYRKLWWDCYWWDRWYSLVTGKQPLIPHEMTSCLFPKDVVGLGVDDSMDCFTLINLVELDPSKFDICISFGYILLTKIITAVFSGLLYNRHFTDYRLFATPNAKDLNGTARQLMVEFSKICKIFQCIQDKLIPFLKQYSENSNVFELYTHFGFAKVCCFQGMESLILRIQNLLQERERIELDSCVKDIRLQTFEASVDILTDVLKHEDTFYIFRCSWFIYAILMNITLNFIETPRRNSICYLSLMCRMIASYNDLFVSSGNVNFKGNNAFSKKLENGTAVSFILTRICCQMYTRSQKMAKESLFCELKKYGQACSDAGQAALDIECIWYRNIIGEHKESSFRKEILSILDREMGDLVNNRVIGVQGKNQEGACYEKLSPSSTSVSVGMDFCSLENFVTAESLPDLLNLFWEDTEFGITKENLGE
# Assay: PBM E-score (8-mer binding enrichment) (E-score (-0.5 to 0.5)); higher = stronger / more preferred TF binding
# Conditions: protein concentration: 100 nM; construct: GST-full length
# Protocol: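 Universal 'all 10-mer' protein binding microarrays (Agilent AMADID 015681) probed with GST-tagged S. cerevisiae TFs (full-length or DBD) made by in vitro transcription/translation (PURExpress), about 100-200 nM. Bound TF was detected with fluorescent anti-GST. Each ungapped 8-mer (which stands for itself and its reverse complement) is scored by the PBM enrichment score (E-score), a modified Wilcoxon-Mann-Whitney statistic from -0.5 to +0.5, computed with the Universal PBM Analysis Suite. Scale: above 0.35 generally sequence-specific binding.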
row,Sequence,PBM E-score
1,GATGCCAA,-0.105
2,CTGAGTGA,0.24
3,TATCTAAA,0.0877
4,CTGCCGAC,0.0291
5,AAGGAAAT,0.107
6,AACGGATG,0.197
7,ACCCGAGG,-0.00171
8,CGATCGGA,0.142
9,CCGAACCC,0.0527
10,ACGGAAAG,0.231
11,ACGCCGGG,0.21
12,CAGTTCCG,0.199
13,AGGAGCGA,-0.0501
14,AGGGAAGA,-0.12
15,AACCGGTT,0.359
16,GGAAATAA,0.319
17,GTGTGGGA,-0.0509
18,ACCCTCCC,0.0834
19,CTAGAGTA,-0.0589
20,TCGGGAAA,0.309
21,TTATTAAA,0.233
22,GACCATAA,0.0623

row,Sequence,PBM E-score
1,GGGTAAAA,0.143
2,TTAGGCAA,-0.168
3,TCCAGGCA,-0.15
4,AGCGGTGA,-0.0103
5,CCGGATGA,0.335
6,AAGCCGAC,0.13
7,AGAAATAA,0.19
8,CTGCATAA,0.11
9,AACGGACC,0.185
10,ACAATCGC,0.0673
11,GTTCGGCA,0.368
12,AACGCAGT,-0.081
13,ACAACCCG,0.0761
14,CAGGGGAA,-0.196
15,ACTAAGGC,-0.0457
16,TGCCGCAA,0.135
17,CCGATTCA,0.0391
18,CCACAGAG,-0.188
19,GCTGTGCC,-0.0243
20,ACTCTCGA,-0.0924
21,ACTCCGAA,0.241
22,ATGAACAA,0.154

row,Sequence,PBM E-score
1,AATTTCCG,0.406
2,AAGGCTAT,-0.0663
3,TCGCGGAA,0.137
4,CACCTTGA,-0.151
5,TACCCGGA,0.354
6,AATACCCG,0.104
7,ACCAATCA,0.0919
8,ACGGCTGA,0.0623
9,ACCCCACA,-0.308
10,TGTCCAAA,0.143
11,CGGAACAG,0.338
12,GATAAACC,0.208
13,TCCGCCGA,0.316
14,AAACCCGA,0.215
15,CGGATGGA,0.207
16,CAAACAAG,0.0388
17,CTATTAAA,0.21
18,AAACGGAA,0.403
19,AGGAACTA,-0.103
20,ATAAGGTC,-0.0447
21,CAACTTTC,0.0846
22,ATCACGGA,0.307

row,Sequence,PBM E-score
1,ATATTTCC,0.177
2,GTCTCATA,-0.0146
3,CCAAGCGG,-0.15
4,GGCTGCGA,-0.00955
5,AACTAGTG,-0.0163
6,AAAACTTA,0.245
7,AGATCGGA,0.34
8,CTAGTGAG,-0.0187
9,GGTCCGTA,0.178
10,ATCAGCCC,-0.386
11,AGAAAGCG,-0.0479
12,AGAACAGA,0.0872
13,TACTGTCA,-0.0937
14,ATATAAAG,0.0639
15,CAAATACG,-0.00546
16,ATAGAGGG,-0.135
17,CTGCCGGA,0.349
18,AGGACAAA,0.136
19,TATTCCCA,0.0619
20,CACCGGAA,0.368
21,ACTCCGGC,0.326
